Experimental data reported in the supplement of paper PMC6555819.

Assays:
Assay in all cases: PBM binding z-score (relative to random genomic background probes); higher = stronger binding; sequences stand for … in GC…GCGATTGACAGCGTAGAATGAAGG
[1] = system: FXR:RXRa (NR concentration 270 nM, RXRa partner concentration 90 nM)
Procedure, shortened: (§1)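 For binding z-scores, the reference was random background probes on custom Agilent 4×180K protein-binding microarrays. These arrays were incubated 1 h with ligand-free nuclear receptor dimers in PBS pH 7.4, 2% milk, 0.02% Triton X-100, 1 mM DTT, 0.2 mg/mL BSA and 0.4 mg/ml salmon testes DNA. Fluorescence was scanned after antibody detection of each partner (one per run) and regression-normalized.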

[2] = system: LXRa:RXRa (NR concentration 270 nM, RXRa partner concentration 90 nM)
Procedure, shortened: as §1

[3] = system: LXRa homodimer (NR concentration 270 nM)
Procedure, shortened: as §1

[4] = system: LXRb:RXRa (NR concentration 270 nM, RXRa partner concentration 90 nM)
Procedure, shortened: as §1

[5] = system: LXRb homodimer (NR concentration 270 nM)
Procedure, shortened: as §1

[6] = system: PPARa:RXRa (NR concentration 270 nM, RXRa partner concentration 90 nM)
Procedure, shortened: as §1

[7] = system: PPARg:RXRa (NR concentration 180 nM, RXRa partner concentration 90 nM)
Procedure, shortened: as §1

[8] = system: PPARg:RXRa 270nM:90nM, anti-RXR (NR concentration 270 nM, RXRa partner concentration 90 nM)
Procedure, shortened: as §1

[9] = system: PPARg:RXRa 30nM:10nM, anti-RXR (NR concentration 30 nM, RXRa partner concentration 10 nM)
Procedure, shortened: as §1

[10] = system: PPARg:RXRa 90nM:30nM, anti-RXR (NR concentration 90 nM, RXRa partner concentration 30 nM)
Procedure, shortened: as §1

[11] = system: PPARg:RXRa DBDmut IVT, anti-RXR (DBD mutation: RXRa K156A/R161A, NR concentration 270 nM, RXRa partner concentration 90 nM)
Procedure, shortened: as §1

[12] = system: PPARg:RXRa IVT, anti-PPARg (NR concentration 270 nM, RXRa partner concentration 90 nM)
Procedure, shortened: as §1

[13] = system: PPARg DBDmut:RXRa IVT, anti-PPARg (DBD mutation: PPARg1 K132A/R137A, NR concentration 270 nM, RXRa partner concentration 90 nM)
Procedure, shortened: as §1

[14] = system: PPARg DBDmut IVT, anti-PPARg (DBD mutation: PPARg1 K132A/R137A, NR concentration 270 nM)
Procedure, shortened: as §1

[15] = system: PPARg homodimer (NR concentration 180 nM)
Procedure, shortened: as §1

[16] = system: PXR:RXRa (NR concentration 270 nM, RXRa partner concentration 90 nM)
Procedure, shortened: as §1

[17] = system: PXR homodimer (NR concentration 270 nM)
Procedure, shortened: as §1

[18] = system: RARa:RXR (NR concentration 270 nM, RXRa partner concentration 90 nM)
Procedure, shortened: as §1

[19] = system: RARa homodimer (NR concentration 270 nM)
Procedure, shortened: as §1

[20] = system: RARb:RXRa (NR concentration 270 nM, RXRa partner concentration 90 nM)
Procedure, shortened: as §1

Sequence	PBM binding z-score [1]	PBM binding z-score [2]	PBM binding z-score [3]	PBM binding z-score [4]	PBM binding z-score [5]	PBM binding z-score [6]	PBM binding z-score [7]	PBM binding z-score [8]	PBM binding z-score [9]	PBM binding z-score [10]	PBM binding z-score [11]	PBM binding z-score [12]	PBM binding z-score [13]	PBM binding z-score [14]	PBM binding z-score [15]	PBM binding z-score [16]	PBM binding z-score [17]	PBM binding z-score [18]	PBM binding z-score [19]	PBM binding z-score [20]
GCAGACAGGTGAAAGGCAGGTAACTCAGGGTGGC	0.0647	0.0817	-0.103	-0.00398	-0.276	0.899	0.826	0.901	-0.278	0.391	0.331	0.821	-0.179	-1.25	0.447	-0.081	-0.0558	0.332	0.233	0.812
CCAAGCAGGCCAGGGTCACTCAAGCATTTCGCTT	2.12	1.76	-0.279	1.95	-0.754	3.07	0.977	1.81	-0.229	0.599	0.264	0.738	-0.543	-1.4	1.53	2.65	-0.14	3.4	0.312	2.61
TCATACAGGTAAATGCTAGGTGAAAGTCCGATCT	0.695	0.892	0.122	0.729	0.432	1.07	0.609	2.04	3.75	2.83	2.68	1.46	0.656	0.391	0.443	0.585	0.0342	0.804	0.732	0.542
TCATACAGGTGAAGGTAACTCAGGTACGCAGTCG	1.02	2.17	0.186	1.18	0.221	1.68	1.3	2.39	3.72	3.04	3.17	2.45	0.347	1.84	1.14	0.814	0.508	1.31	0.817	1.26
ACTAACGGGTCAACGAGGTTATAGCACGCGTATA	6.32	4.49	0.715	3.82	0.313	5.19	4.64	4.34	1.48	2.98	1.94	3.19	1.38	1.31	2.63	4.96	2.39	5.01	0.559	3.91
CGAACTTGGTCAAGGACAGTGAATCTCCGCACGC	0.162	-0.375	-0.73	-0.622	-1.03	-0.114	0.382	0.0325	-0.999	-0.567	1.01	0.689	-0.557	-0.422	-0.784	-0.25	-0.515	-0.377	-0.435	1.34
CCAATTAGTTGACCATAAGGGCAACCGAAGCTCG	0.987	0.336	0.562	0.314	0.402	0.626	0.453	0.425	-0.327	0.254	0.617	0.411	0.198	0.147	1.75	0.497	0.892	0.865	1.38	1.67
ACTAGCAGGCCAAGTTTGGGTCACTCAGACAAAG	-0.039	0.195	-0.331	0.306	-1.05	1.27	0.233	0.225	-0.237	-0.185	0.651	1.1	-0.577	-0.242	0.405	0.515	-0.504	1.43	-0.139	1.71
TCGAGTAGGTTGCCAATGGGGCATTCAGCTTTCT	-0.454	-0.408	-0.785	-0.313	-0.788	-0.0635	-0.86	0.227	0.337	0.314	0.771	0.26	-0.582	-1.2	-1.09	-0.544	-1.13	-0.717	-1.42	-0.201
CGTCCAAGGTTAGCAGGTCAGTGAAAGCGACGTG	1.34	1.26	-0.0811	0.92	-0.45	2.44	1.18	2.08	-0.171	1.04	2	2.5	-0.8	-0.782	1.06	1.18	-0.346	2.01	-0.223	3.08
ATCTCTAGGTGACAAGTTCAGTGAAAGAGAGGAC	0.297	0.503	0.114	0.645	0.171	2.58	3.19	3.1	1.46	2.43	4.9	4.99	1.89	2.47	0.963	1.33	1.38	0.974	0.324	2.12
ACTCGGAGAACAAAGGTCAGAGCTACGCCAGTGA	3.2	3.85	1.8	3.29	0.2	4.69	5.98	5.81	4.63	6.07	0.49	2.78	0.171	-0.0554	1.94	3.41	0.0377	3.89	0.493	4.21
GCGACTGGGGCATCAGCAGGTTAACATAACTTAA	-0.169	-0.338	-0.456	1.01	-0.643	1.27	1.18	1.16	0.116	0.609	3.98	3.26	-0.488	-1.04	0.292	0.289	-0.239	0.486	-0.18	0.898
ACTAGCAGGCCCAGTTTGGGTCACTCAAACAAAG	-0.0555	-0.448	-0.417	0.4	-0.861	0.93	-0.337	0.0503	-0.523	-0.144	-0.917	0.48	-1.4	-0.708	-0.457	0.133	-0.753	0.833	-0.613	0.828
